For 40 molecules, Potency results are on record in PubChem BioAssay AID2590 (National Center for Advancing Translational Sciences (NCATS), 2010).

“And” between values parts separate entries of the source, which are not always exact repeats. Identical values can stand only once. Records with an inconclusive call do not appear. The source made the active and inactive calls. Calls follow the shape of the dose curve; as a rule, active = well fitted curve in the direction sought with a large enough effect; inconclusive = small, poorly fitted or top-dose-only effect, or another doubt; inactive = no such curve, though single readings can be large or run the other way.
Potency is read from the fitted curve at half-maximal effect.

Sequence of Lysosomal acid glucosylceramidase (Homo sapiens) (P04062 whole entry N409S): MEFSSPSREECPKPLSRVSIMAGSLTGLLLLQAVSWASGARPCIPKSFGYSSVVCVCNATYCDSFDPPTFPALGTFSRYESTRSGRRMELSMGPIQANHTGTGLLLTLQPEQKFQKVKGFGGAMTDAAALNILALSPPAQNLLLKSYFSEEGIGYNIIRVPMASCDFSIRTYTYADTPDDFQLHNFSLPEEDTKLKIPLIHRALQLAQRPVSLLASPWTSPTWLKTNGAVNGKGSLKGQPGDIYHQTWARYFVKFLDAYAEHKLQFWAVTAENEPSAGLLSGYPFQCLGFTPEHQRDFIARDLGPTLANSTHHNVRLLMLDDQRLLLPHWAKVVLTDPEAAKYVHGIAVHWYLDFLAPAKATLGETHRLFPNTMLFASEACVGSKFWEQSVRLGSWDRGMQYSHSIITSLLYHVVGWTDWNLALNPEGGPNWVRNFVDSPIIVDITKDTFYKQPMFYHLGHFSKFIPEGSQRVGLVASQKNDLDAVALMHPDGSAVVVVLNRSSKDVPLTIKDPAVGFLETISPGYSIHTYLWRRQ

The target in this experiment is Lysosomal acid glucosylceramidase (Homo sapiens) (UniProt P04062). Briefly: qHTS Assay for Inhibitors and Activators of N370S glucocerebrosidase as a Potential Chaperone Treatment of Gaucher Disease: Primary Screen Confirmation. Conditions: N370S glucocerebrosidase enzyme activity, fluorogenic substrate; series mostly up to 54 µM. The text has this:
NIH Chemical Genomics Center [NCGC]
NIH Molecular Libraries Probe Production Centers Network [MLPCN]
Assay Submitter (PI): Wei Zheng
Glucocerebrosidase (GC) catalyzes the hydrolysis of beta-glucocerebroside to glucose and ceramide in lysosomes. Mutations in the glucocerebrosidase gene result in Gaucher disease, an autosomal recessive lysosomal storage disorder. Many of the mutations encountered in patients with Gaucher disease are missense alterations that may cause misfolding, decreased stability and/or mistrafficking of this lysosomal protein. […] These inhibitors include iminosugar analogs and three non-iminosugar inhibitors identified from a previous HTS of 62,000 compounds with the wild type recombinant enzyme. However, the enhancement of enzyme activity by the chaperone action of an enzyme inhibitor must be balanced against the direct inhibition of the enzyme. An enzyme activator could also function as a chaperone by binding to the enzyme and helping to correct its misfolding and mistrafficking. While activators for GC have not yet been identified, they may have better therapeutic potential than inhibitors. Therefore the discovery and development of chemical activators may provide a new strategy for the chaperone therapy.
We have optimized a new assay using N370S mutant GC derived from the spleen of a Gaucher patient. […] In addition, the MLPCN compound library has expanded, which increases the chance of finding new and better probes.
NCGC Assay Protocol Summary:
This is a fluorogenic enzyme assay with 4-methylumbelliferyl-beta-D-glucopyranoside as the substrate and N370S glucocerebrosidase from human spleen homogenate as the enzyme preparation. Upon the hydrolysis of this fluorogenic substrate, the resulting product, […] which can be detected by a standard fluorescence plate reader. Data were normalized to the controls for basal activity (without enzyme) and 100% activity (with enzyme). The AC50 values were determined from concentration-response data modeled with the standard Hill equation.
Assay buffer: 50 mM citric acid (titrated with potassium phosphate to pH 5.0), 100 mM potassium chloride, 10 mM sodium chloride, 1 mM magnesium chloride, 0.01% Tween-20.
1536-well assay protocol:
(1) Add 2 ul/well of spleen homogenate (27 ug final)
(2) Add 23 nL compounds in DMSO solution. The final titration was 0.5 nM to 58 uM.
(3) Add 2 ul of substrate (1 mM final)
(4) Incubate at 37C for 40 min.
(5) Add 2 ul stop solution (1M NaOH and 1M Glycine mixture, pH 10)
(6) Detect the assay plate in a ViewLux plate reader (PerkinElmer) with Ex=365 nm and Em=440nm.
Keywords: Glucocerebrosidase, beta-glucosidase, Gaucher Disease, pharmacological chaperone, chaperone therapy, high throughput screening, glucocerebrosidase inhibitor, MLSMR, MLSCN, NIH Roadmap, qHTS and NCGC
Regarding `O=S(=O)(c1ccc(C(F)(F)F)cc1)N1CCN(c2nc(-c3cccs3)nc3ccccc23)CC1`, the Potency is 2.53 µM (active).
Under `O=S(=O)(c1cccc2ccccc12)N1CCN(c2nc(-c3cccs3)nc3ccccc23)CC1` stands 0.819 µM (active); under `CCC(=O)OCCNc1nc(-c2ccccc2)nc2ccccc12`, 16 µM (active).
As for `COc1ccc2cc(C(=O)NCc3ccccc3)c(=O)oc2c1`, the Potency entry is “inactive”.
As to `S=C(NCCCc1cnc[nH]1)NCCCN(Cc1ccccc1)c1ccc(Br)cn1`, the Potency was 5.79 µM (active).
`COc1ccc(S(=O)(=O)N2CCN(c3nc(-c4ccccc4)nc4ccccc34)CC2)cc1`: the Potency is 3.66 µM (active).
Consider `Cc1ccc(S(=O)(=O)N2CCN(c3nc(-c4cccs4)nc4cccnc34)CC2)cc1`, for which the Potency is 2.53 µM (active).
On to `O=S(=O)(c1ccc2c(c1)CCCC2)N1CCN(c2nc(-c3cccs3)nc3ccccc23)CC1`, for which the Potency was 0.713 µM (active).
For the molecule `S=C(NCCCc1cnc[nH]1)NCCCN(Cc1ccc(Cl)cc1)c1cc(-c2ccccc2)ccn1`, the Potency is 5.66 µM (active).
As to `S=C(NCCCc1cnc[nH]1)NCCCN(Cc1ccc(Cl)c(Cl)c1)c1ccccn1`, the Potency was 7.29 µM (active).
Under `Cc1cc(C)nc(NC(=O)Cc2ccc(Cl)cc2)c1` stands “inactive”; under `CN(CCCc1cnc[nH]1)C(=S)NCCCN(Cc1ccc(Cl)cc1)c1ccc(Br)cn1`, 11.4 µM (active); under `N=c1c(S(=O)(=O)c2ccccc2)cc2c(=O)n3ccccc3nc2n1CCCN1CCOCC1`, “inactive”.
With `O=S(=O)(c1ccc(OC(F)(F)F)cc1)N1CCN(c2nc(-c3cccs3)nc3ccccc23)CC1`, the Potency was 2.91 µM (active).
In the case of `CCOc1ccc(N(CC(=O)NC2CCCCCC2)S(=O)(=O)c2c(C)[nH]c(=O)[nH]c2=O)cc1`, the Potency was 7.94 µM (active).
With `O=C(c1ccc2c(c1)OCCO2)N1CCN(c2nc(-c3cccs3)nc3ccccc23)CC1`, the Potency is 3.66 µM (active).
Then `O=C(Nc1cnn(Cc2ccc(F)cc2)c1)c1cnn2c(C(F)F)cc(-c3ccccc3)nc12`, with “inactive”.
For the molecule `S=C(NCCCN(Cc1ccc(Cl)c(Cl)c1)c1ccc(Br)cn1)NCCc1cnc[nH]1`, the Potency was 18.3 µM (active).
`O=S(=O)(c1cc(Cl)cc(Cl)c1)N1CCN(c2nc(-c3cccs3)nc3ccccc23)CC1`: the Potency was 2.53 µM (active).
Then `Cc1ccc(S(=O)(=O)N2CCN(c3nc(-c4cccs4)nc4ncccc34)CC2)cc1`, with 2.25 µM (active); and `Cc1ccccc1-c1nccc(NCc2cccs2)n1`, with 15.8 µM (active); and `O=S(=O)(c1ccccc1)N1CCN(c2nc(-c3ccc(F)cc3)nc3cc(Cl)ccc23)CC1`, with “inactive”.
Regarding `NC(=NCCCCCCN=C(N)/N=C(\N)Nc1ccc(Cl)cc1)/N=C(\N)Nc1ccc(Cl)cc1`, the Potency was 11.6 µM (active) and 18.3 µM (active) and 16.3 µM (active).
In the case of `CC(=O)c1ccc(S(=O)(=O)N2CCN(c3nc(-c4cccs4)nc4ccccc34)CC2)cc1`, the Potency was 1.79 µM (active).
Consider `CC(Nc1nc(-c2ccccc2F)nc2ccccc12)c1ccccc1` (stereo not given), for which the Potency is 3.66 µM (active).
As to `O=S(=O)(c1ccccc1Cl)N1CCN(c2nc(-c3cccs3)nc3ccccc23)CC1`, the Potency is 1.16 µM (active) and 259 nM (active).
For the molecule `CCOC(=O)c1ccc(S(=O)(=O)N2CCN(c3nc(-c4cccs4)nc4ccccc34)CC2)cc1`, the Potency is 0.819 µM (active).
With `Cc1cccc(NC(=S)Nc2cccc(C)n2)n1`, the Potency result is “inactive”.
Regarding `O=S(=O)(c1cccnc1)N1CCN(c2nc(-c3cccs3)nc3ccccc23)CC1`, the Potency is 3.18 µM (active).
Take `O=S(=O)(c1ccccc1C(F)(F)F)N1CCN(c2nc(-c3cccs3)nc3ccccc23)CC1`: the Potency is 0.41 µM (active).
Take `O=S(=O)(c1ccc2ncsc2c1)N1CCN(c2nc(-c3cccs3)nc3ccccc23)CC1`: the Potency was 0.366 µM (active).
Consider `O=S(=O)(c1cccc(Br)c1)N1CCN(c2nc(-c3cccs3)nc3ccccc23)CC1`, for which the Potency was 2.53 µM (active).
On to `Cc1ccc(S(=O)(=O)N2CCN(c3nc(C(N)=O)nc4ccccc34)CC2)cc1`, for which the Potency was 13 µM (active).
Consider `Cc1ccc(S(=O)(=O)N2CCN(c3nc(-c4ccco4)nc4ccccc34)CC2)cc1`, for which the Potency is 1.01 µM (active).
As for `S=C(NCCCc1cnc[nH]1)NCCCN(Cc1ccc(Cl)cc1)c1ccc(Br)cc1`, the Potency was 1.13 µM (active).
For `NCCCNc1ccc(Br)cn1`, the Potency entry is “inactive”.
For the molecule `Cc1ccc(S(=O)(=O)C2CCN(c3nc(-c4cccs4)nc4ccccc34)CC2)cc1`, the Potency is 8.19 µM (active).
Regarding `COCCNC(=O)/C(C#N)=C/c1c(N2CCN(C)CC2)nc2c(C)cccn2c1=O`, the Potency result was “inactive”.
Under `O=S(=O)(c1cccs1)N1CCN(c2nc(-c3cccs3)nc3ccccc23)CC1` stands 0.819 µM (active); under `COc1ccc(NC(=O)Nc2cccc(C)n2)c(OC)c1`, “inactive”.
